Results from PubChem BioAssay (NCATS).
Results filed as inconclusive are left out. Activity calls are given as the source filed them. Calls follow the shape of the dose curve; as a rule, active = well fitted cell-killing curve with a large enough effect; inconclusive = small, poorly fitted or top-dose-only effect, or effect the other way; inactive = flat fitted curve, though single readings scatter.

tested on: C33A; experiment: Primary qHTS to identify gynecologic anti-cancer compounds using libraries of approved drugs and bioactive compounds (AID 1345084); conditions: Gynecologic cancer cell panel viability, ATPlite luminescence, 48 h; series mostly up to 57.5 µM; activity change, negative = cytotoxicity: at the top concentration; also: nearly all actives have a fitted effect of over 55% in size
How it was run: (§1)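 Measured: luminescence after ATPlite addition (15 min, RT). Exposure: 48 h, 37 C, 5% CO2.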
% is scaled to controls: 0 for no effect and ±100 for the full control effect; potency is read from the fitted curve at half-maximal effect.

Structure (SMILES) | activity change, negative = cytotoxicity
CC1(C)CCCC2(C)C1CC=C1C(=O)OC(O)C12O (configuration not stated) | -3.95% (inactive)
CCOc1ccc(S(=O)(=O)n2c(C)nc3ccccc32)cc1 | -2.66% [at 25.3 µM] (inactive)
CC(C)[C@H]1CC[C@@]2(O)COC(=O)[C@H]2[C@@H]1/C=C(\CO)C(=O)O | 6.44% (inactive)
CC(O)CO[C@@H]1O[C@H](CO)[C@@H](O)[C@H](O)[C@H]1O (some centres not stated) | -5.3% (inactive)
CC1(C=O)CC[C@]2(C(=O)O[C@@H]3O[C@H](CO)[C@@H](O)[C@H](O)[C@H]3O)CC[C@]3(C)C(=CCC4[C@@]5(C)C[C@H](O)[C@H](O[C@@H]6OC[C@@H](O)[C@H](O)[C@H]6O)[C@@](C)(CO)C5CC[C@]43C)C2C1 (some centres not stated) | -2.32% [at 11.6 µM] (inactive)
COC1C(CO)OC(n2cnc3c(=O)[nH]cnc32)C1O (configuration not stated) | -15.9% (inactive)
Cc1csc(NC(=O)c2ccc(COc3cccc(Cl)c3)o2)n1 | 4.55% (inactive)
CC[C@@](C)(Nc1ccnc(-c2c[nH]c3ncccc23)n1)C(=O)NCC(F)(F)F | -1.93% (inactive)

tested on: CAOV3; experiment: as above; conditions: Gynecologic cancer cell panel viability, ATPlite luminescence, 48 h; series mostly up to 57.5 µM; activity change, negative = cytotoxicity: at the top concentration
How it was run: as §1

Structure (SMILES) | activity change, negative = cytotoxicity | Potency
COc1ccc(-c2nc(-c3ccc(-c4cccc(Cl)c4)o3)[nH]c2-c2ccc(OC)cc2)cc1 | -4.36% (inactive) | 
CC(=O)c1c(O)cc(O[C@@H]2O[C@H](CO)[C@@H](O)[C@H](O)[C@H]2O)cc1O | -6.15% [at 38.5 µM] (inactive) | 
C=C1C(O)C(O)C2(CC3C(C)=CCC4C(C)(CO)CCCC34C)OC2C1O (configuration not stated) | -8.51% [at 38.5 µM] (inactive) | 
O=C1NC(Cc2c[nH]c3ccccc23)C(=O)NC1Cc1c[nH]c2ccccc12 (configuration not stated) | -1.36% [at 38.5 µM] (inactive) | 
CC1CCC2(C=O)C(CO)=CCCC2C1(C)CC(=O)O (configuration not stated) | 29.9% (inactive) | 
COc1cc(C)c(C(=O)O[C@H]2[C@@H](OC(C)=O)[C@H](n3ccc(=O)[nH]c3=O)O[C@@H]2CO)c(OC)c1 | -5.21% [at 25.3 µM] (inactive) | 
COC(=O)C1=CO[C@@H](O[C@@H]2O[C@H](CO)[C@@H](O)[C@H](O)[C@H]2O)[C@@H]2[C@@](C)(O)[C@@H](OC(=O)/C=C/c3ccc(O)cc3)C[C@]12O | 3% [at 25.3 µM] (inactive) | 
C[C@@H]([C@@H](O)c1ccc(O)cc1)N1CCC(O)(c2ccccc2)CC1 | 0.449% (inactive) | 
N#C[C@@H]1C[C@H](F)CN1C(=O)CNC1[C@H]2CN(C(=O)c3ccc(F)cc3)C[C@@H]12 (some centres not stated) | 11.6% (inactive) | 
C=C1CCC2C(C)(C(=O)OC)CCCC2(C)C1CCC(C)CC(=O)O (configuration not stated) | 3.97% [at 38.5 µM] (inactive) | 
C[C@@H]1C(=O)O[C@H]2C[C@]34[C@H]5C[C@@H](C(C)(C)C)[C@]36[C@@H](OC(=O)[C@H]6O)O[C@]4(C(=O)O5)[C@]21O | 13.8% [at 25.3 µM] (inactive) | 
COC(=O)C1=COC(O[C@@H]2O[C@H](CO)[C@@H](O)[C@H](O)[C@H]2O)[C@H]2[C@@H]1[C@H](OC(=O)CCc1ccc(O)cc1)C[C@]2(C)O (some centres not stated) | 8.05% [at 25.3 µM] (inactive) | 
CC(=O)OC[C@H]1O[C@H](O[C@]2(CO)O[C@H](CO)[C@@H](OC(=O)/C=C/c3ccccc3)[C@@H]2O)[C@H](O)[C@@H](O)[C@@H]1O | 5.19% [at 25.3 µM] (inactive) | 
C=C(C)C1CC[C@]2(C(=O)O)CC[C@]3(C(=O)O)[C@H](CCC4[C@@]5(C)CC[C@H](O)C(C)(C)C5CC[C@]43C)C12 (some centres not stated) | 26.5% [at 25.3 µM] (inactive) | 
COc1cc(/C=C/C(=O)O[C@H]2[C@H](O)[C@@H](CO)O[C@@]2(CO)O[C@H]2O[C@H](CO)[C@@H](O)[C@H](O)[C@H]2O)ccc1O | 0.0758% [at 25.3 µM] (inactive) | 
CC1(C(=O)O)CCCC2(C)C3CCC4CC3(CCC12)CC4=O (configuration not stated) | 2.55% (inactive) | 
C/C=C/C(O)C1OC(=O)CC1Nc1ccc(C(=O)O)cc1 (configuration not stated) | -1.13% (inactive) | 
C=C(CO[C@@H]1O[C@H](CO[C@@H]2OC[C@](O)(CO)[C@H]2O)[C@@H](O)[C@H](O)[C@H]1O)C1Cc2cc(C(C)=O)ccc2O1 (some centres not stated) | 5.62% [at 25.3 µM] (inactive) | 
COc1ccc([C@@]2(O)c3c(ccc4c3OC(C)(CCC=C(C)C)C=C4)NC(=O)[C@@H]2OC)cc1 (some centres not stated) | -1.34% [at 25.3 µM] (inactive) | 
C=C1C[C@]23C[C@H]1[C@@H](O)C[C@H]2[C@@]12C=C[C@H](O)[C@@](C)(C(=O)O1)[C@H]2[C@@H]3C(=O)O | 13.3% [at 38.5 µM] (inactive) | 

Structure (SMILES) | activity change, negative = cytotoxicity | Potency
C=C1C(=O)O[C@@H]2C[C@H](C)[C@@]3(O)C=C(C(C)=O)[C@]4(CC3C[C@H]12)C(=O)O[C@H]1C[C@@H](C)C(CCC(C)=O)=CC[C@H]14 (some centres not stated) | 6.08% [at 25.3 µM] (inactive) | 
CCC(C)C(=O)OC1CC(C)C=C2C=CC(C)C(CCC(O)CC(O)CC(=O)O)C21 (configuration not stated) | -13.6% [at 25.3 µM] (inactive) | 
OC[C@H]1O[C@@H](OCCc2ccccc2)[C@H](O[C@@H]2OC[C@](O)(CO)[C@H]2O)[C@@H](O)[C@@H]1O | 1.63% [at 25.3 µM] (inactive) | 
CC1=C(C(=O)O)/C(=C\CO[C@@H]2O[C@H](CO)[C@@H](O)[C@H](O)[C@H]2O)C(OC(=O)/C=C\c2ccc(O)cc2)C1 (some centres not stated) | 20.9% [at 25.3 µM] (inactive) | 
CC1(C)CCCC2(C)C1C(O)C=C(CO)C2(O)CO (configuration not stated) | 6.6% (inactive) | 
C/C=C(\C)C(=O)OCC1OC(OC2OC(COC(=O)/C(C)=C/C)C(OC3OC(CO)C(OC(=O)/C(C)=C/C)C(OC(=O)/C(C)=C/C)C3O)C(O)C2O)C(O)C(O)C1OC1OC(CO)C(OC(=O)/C(C)=C/C)C(OC(=O)/C(C)=C/C)C1O (configuration not stated) | -7.6% [at 11.6 µM] (inactive) | 
COc1c2c(c(C)c3c1C(=O)OC3)O[C@@]1(C)CCC3(C(C)(C)O)OC(=O)CC[C@]3(C)[C@H]1C2 (some centres not stated) | -2% [at 25.3 µM] (inactive) | 
COc1ccc(C[C@H](N)C(=O)N[C@@H]2[C@H](O)[C@H](n3cnc4c(N(C)C)ncnc43)O[C@@H]2CO)cc1 |  | 1580 nM (active)
OC1CCC(Nc2ncc3nc(Nc4c(F)cc(F)cc4F)n([C@H]4CCOC4)c3n2)CC1 (some centres not stated) | 4.67% (inactive) | 
Cn1cc(-c2ccc3nnc(Sc4ccc5nn(C)cc5c4)n3n2)cn1 | -3.36% (inactive) | 
COc1cc(N)c(Cl)cc1C(=O)NC[C@@H]1CCN2CCC[C@@H]12 | -0.791% (inactive) | 
CC1(C)CCCC2(C)C1CC=C1C(=O)OC(O)C12O (configuration not stated) | -1.18% (inactive) | 
CCOc1ccc(S(=O)(=O)n2c(C)nc3ccccc32)cc1 | 0.552% [at 25.3 µM] (inactive) | 
CC(C)[C@H]1CC[C@@]2(O)COC(=O)[C@H]2[C@@H]1/C=C(\CO)C(=O)O | 0.106% (inactive) | 
CC(O)CO[C@@H]1O[C@H](CO)[C@@H](O)[C@H](O)[C@H]1O (some centres not stated) | 17.3% (inactive) | 
CC1(C=O)CC[C@]2(C(=O)O[C@@H]3O[C@H](CO)[C@@H](O)[C@H](O)[C@H]3O)CC[C@]3(C)C(=CCC4[C@@]5(C)C[C@H](O)[C@H](O[C@@H]6OC[C@@H](O)[C@H](O)[C@H]6O)[C@@](C)(CO)C5CC[C@]43C)C2C1 (some centres not stated) | -2.27% [at 11.6 µM] (inactive) | 
COC1C(CO)OC(n2cnc3c(=O)[nH]cnc32)C1O (configuration not stated) | -2.98% (inactive) | 
Cc1csc(NC(=O)c2ccc(COc3cccc(Cl)c3)o2)n1 | 13.8% (inactive) | 
CC[C@@](C)(Nc1ccnc(-c2c[nH]c3ncccc23)n1)C(=O)NCC(F)(F)F | 7.86% (inactive) | 
